Experimental data published in PubChem BioAssay (NCI).
Compounds without any hit were thinned out: in the full panel of roughly 79,000, 15% have a hit. The source made the active and inactive calls. Rule as the data show it: active = growth inhibition above about 70%; inactive = the rest.

assay: NCI Yeast Anticancer Drug Screen. Data for the mec2-1 strain (AID 157); conditions: S. cerevisiae mec2-1 strain, at 50.0 µM, stronger effect = higher value
Procedure, shortened: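 mec2-1 yeast strain, carrying an alteration in DNA damage repair or cell cycle control, was exposed to compounds; growth inhibition was measured relative to vehicle-treated controls.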

Q: With `CC(=O)O[C@H]1CC[C@@]2(C)[C@@H](CC[C@@H]3[C@@H]2CC(=O)[C@]2(C)[C@@H]4[C@H](C[C@@H]32)O[C@]2(CC[C@@H](C)CO2)[C@H]4C)C1` as the molecule, how does the growth inhibition read?
A: Its growth inhibition is -12.2% (inactive).

Q: Which growth inhibition does the source give for `CCCCN(CCCC)CCCNC(=S)Nc1ccccc1` here?
A: Its growth inhibition is 24.2% (inactive).

Q: For `C/C(=C\c1ccccc1)C(O)C(=O)c1nc2ccc(Cl)cc2[nH]c1=O` (stereo not given), which growth inhibition is on record?
A: The growth inhibition was -15.4% (inactive).

Q: For `CC(c1ccccc1)C(C)(C)O` (stereo not given), which growth inhibition is on record?
A: The growth inhibition was -8.25% (inactive).

Q: With `O=[N+]([O-])c1ccc(Oc2ccc(Cl)cc2)cc1` as the molecule, how does the growth inhibition read?
A: The growth inhibition was -11.8% (inactive).

Q: With `Cc1cc2c(cc1[N+](=O)[O-])OCCO2` as the molecule, how does the growth inhibition read?
A: The growth inhibition was 3.9% (inactive).

Q: For `O=C(O)c1c(F)c(F)c(-c2c(F)c(F)c(C(=O)O)c(C(=O)O)c2F)c(F)c1C(=O)O`, which growth inhibition is on record?
A: The growth inhibition was 5.5% (inactive).

Q: With `CCOC(=O)NC(=O)c1cn(CCN2CCN(C(=O)NCCCCCCNC(=O)N3CCN(CCn4cc(C(=O)NC(=O)OCC)c(=O)[nH]c4=O)CC3)CC2)c(=O)[nH]c1=O` as the molecule, how does the growth inhibition read?
A: Its growth inhibition is 14.7% (inactive).

Q: For `CCCCCCCCC(=O)c1c(OC)oc(C=O)cc1=O`, which growth inhibition is on record?
A: Its growth inhibition is -22.8% (inactive).

Q: For `CCOC(CN(Cc1ccccc1)CC(OCC)OCC)OCC`, which growth inhibition is on record?
A: The growth inhibition was 8.15% (inactive).

Q: For `CCOC(CNCCC(=O)OC)OCC`, which growth inhibition is on record?
A: Its growth inhibition is -59.2% (inactive).

Q: With `Cc1cc(C)cc(N=Nc2c(N)nc(N)[nH]c2=O)c1` as the molecule, how does the growth inhibition read?
A: The growth inhibition was -10.7% (inactive).

Q: Which growth inhibition does the source give for `O=C(N/N=C/c1ccc(Cl)cc1Cl)c1cccc([N+](=O)[O-])c1` here?
A: The growth inhibition was -8.7% (inactive).

Q: For `OCCCCC(c1ccc(O)cc1)c1ccc(O)cc1`, which growth inhibition is on record?
A: Its growth inhibition is -52.3% (inactive).

Q: With `O=C(O)CC(c1ccccc1)C(CC(=O)O)c1ccccc1.[NH-]C1CCCCC1[NH-].[Pt+2]` (stereo not given) as the molecule, how does the growth inhibition read?
A: The growth inhibition was 7.8% (inactive).
